An excerpt weighted towards active compounds, which were near 2.3% of everything screened.
M1 ag parental – counter-screen for M1 agonists: effect in parental CHO-K1 cells. AID 602248, 2012. Fluo-8 calcium fluorescence; scaled to maximal ATP response, vehicle zero. hit rate 0.48% among 360,000. activation, % at 3 µM; in the data active = activation above about 15%;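 also: untransfected CHO-K1 host cells lacking M1 receptor as counterscreen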
CHO-K1 Ca antag – nonselective inhibitor or artifact in parental CHO-K1 cells; ATP-induced calcium, Fluo-8 fluorescence; inhibition, % at 3 µM; hit rate 0.6% among 360,000; AID 602250;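 active = inhibition above a per-plate cutoff, the plate's mean sample inhibition plus 3 SD, cut at about 24% in these data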;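 also: 0% = DMSO plus EC80 ATP and 100% = DMSO alone without ATP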
M1 PAM parental – nonselective calcium activators in parental CHO-K1 cells, primary screen, counter-screen for M1 PAM project, cell-based, Fluo-8 calcium fluorescence, full deck, 1536-well | ATP EC20; 0% at ATP EC20, 100% at ATP max | activation, % at 3 µM | hit rate 0.02% among 360,000;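 active = activation above the run cutoff, the mean activation of all test compounds plus 3 SD, cut at about 40% in these data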;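 also: peak over basal fluorescence ratio in a 140 s read after ATP addition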
M1 ag – human M1 muscarinic receptor agonists, primary screen, Fluo-8 calcium fluorescence, CHO-K1 cells, HTS; Muscarinic acetylcholine receptor M1 (Homo sapiens), P11229; CHO-K1 hM1, agonist mode; 0% DMSO, 100% acetylcholine EC100; activation, % at 3 µM; hit rate 0.33% among 360,000; AID 588814, 2011;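 active = activation above the run's mean compound activation plus 3 SD, cut at about 16% in these data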;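 also: peak over basal fluorescence ratio within a 140 s kinetic read after compound addition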
Target sequence (P11229 whole entry, looked up): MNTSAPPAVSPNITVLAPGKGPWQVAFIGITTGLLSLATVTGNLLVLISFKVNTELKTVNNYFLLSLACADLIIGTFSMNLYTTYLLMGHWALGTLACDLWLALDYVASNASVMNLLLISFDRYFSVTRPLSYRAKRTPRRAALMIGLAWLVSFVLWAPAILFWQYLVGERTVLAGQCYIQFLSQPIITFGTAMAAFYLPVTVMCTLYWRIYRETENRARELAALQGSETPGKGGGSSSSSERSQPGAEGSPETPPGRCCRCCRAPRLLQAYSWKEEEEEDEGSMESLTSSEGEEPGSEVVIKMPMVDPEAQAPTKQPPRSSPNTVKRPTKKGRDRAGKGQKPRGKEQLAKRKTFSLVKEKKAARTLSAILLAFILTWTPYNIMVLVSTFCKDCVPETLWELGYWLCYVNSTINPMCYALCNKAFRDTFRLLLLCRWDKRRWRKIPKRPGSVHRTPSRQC
CHRM1 PAM – human M1 muscarinic receptor positive allosteric modulators, primary screen, CHO-K1 cells, Fluo-8 calcium fluorescence, 1536-well; activation, % at 3 µM; hit rate 0.088% among 360,000; Muscarinic acetylcholine receptor M1 (Homo sapiens), P11229; AID 588819, 2011; CHO-K1 hM1, ACh EC20; 0% = ACh EC20, 100% = maximal ACh; in the data active = activation above about 19%, passing the limit was not always enough
CHRM1 antagonist – human M1 muscarinic receptor antagonists, primary screen, CHO-K1 cells, Fluo-8 calcium fluorescence, 1536-well | hit rate 1.3% among 360,000 | Muscarinic acetylcholine receptor M1 (Homo sapiens), P11229 | CHO-K1 hM1, ACh EC80 antagonist | inhibition, % at 3 µM;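 active = percent inhibition above its own plate's cutoff, namely the mean of that plate's compound wells plus 3 SD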;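 also: peak over basal fluorescence ratio during 140 s after agonist addition; 0% = ACh EC80 plus DMSO and 100% = DMSO alone without agonist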
Active calls of the source: *; nt = no result given.

SMILES	M1 ag parental	CHO-K1 Ca antag	M1 PAM parental	M1 ag	CHRM1 PAM	CHRM1 antagonist
C=CCn1c(O)c(C=Nc2ccccc2)sc1=S	-1	29*	-12	-9	3	2
O=C(Nc1cccnc1)Nc1cc(Cl)cc(Cl)c1	14	37*	-13	6	-3	15
Cc1ccccc1NC(=O)C[n+]1cc(-c2ccccc2)n2c1CCC2	5	16	-21	-2	-17	50*
O=C(NCc1ccc(F)cc1)Nc1cccc(Cl)c1	5	31*	-15	-4	-16	13
CC[N+](C)(CC)CCOC(=O)C(O)(c1ccccc1)C1CCCCC1 (stereo unspecified)	0	0	9	-7	-26	98*
CCN(CC)S(=O)(=O)c1ccc(N2CCN(c3ccccc3OC)CC2)c(N)c1	12	17	-21	1	-18	34*
C[N+]1(C)CCCC(OC(=O)C(O)(c2ccccc2)c2ccccc2)C1 (stereo unspecified)	0	9	-2	-9	-26	99*
CC(OC(=O)CCCOc1ccccc1)C(=O)NC(N)=O (stereo unspecified)	0	28*	-5	-2	-6	5
COc1ccc(Cl)cc1C(=O)NCC(c1ccco1)N1CCCC1 (stereo unspecified)	1	-8	16	-5	-12	14
CC1(c2nnnn2Cc2ccccc2)CCC(=O)N1c1ccc(N2CCOCC2)cc1 (stereo unspecified)	0	15	1	nt	nt	nt
CC(C)(C)n1nnnc1C(c1cccs1)N(Cc1ccccc1)Cc1ccco1 (stereo unspecified)	0	-9	6	-4	-2	-1
O=C1CCC(OCc2ccccc2)CCN1[C@H](CSc1ccccc1)Cc1ccccc1 (stereo partly specified)	2	-3	9	nt	nt	nt
CCN(CC)CCNC(=O)c1cc(Br)c(N)cc1OC	0	35*	-13	-4	3	-23
CCCCN(CC)CCNC(=O)c1cc2c(-c3ccccc3F)nn(C)c2s1	1	-13	16	-7	28*	-25
CCOC(=O)c1[nH]c(C)c(/C(O)=C2\C(=O)C(=O)N(CCCN(CC)CC)C2c2cccnc2)c1C (stereo unspecified)	1	-5	10	-6	5	-11
CS(=O)(=O)/C(C#N)=C/c1cccn1S(=O)(=O)c1cccc2ccccc12	4	-7	10	-1	-3	-10
Cc1ccc(S(=O)(=O)N2CCC(C(=O)OCCOc3ccccc3)CC2)cc1C	1	6	-4	-3	-16	19*
Cc1ccc(NC(=O)c2cnc(N3CCN(c4ccccn4)CC3)c3ccccc23)c(Br)c1	6	26*	-6	-5	-27	32*
COc1ccc(NC(=O)C2CCCN2S(=O)(=O)c2ccc3c(c2)C(C)(C)C(=O)N3C)cc1 (stereo unspecified)	0	-14	26	-3	11	-16
COc1ccc2cc(C(=O)N/N=C/c3sc4ccccc4c3O)ccc2c1	9	9	13	33*	-10	15
CCN(CCO)Cc1csc2c(Br)cccc12	1	-16	18	-4	23*	-41
CCN(CC)c1ccc(/C=C2\C(=O)c3ccc(C(=O)O)cc3C2=O)cc1	38*	22	-7	126*	-29	62*
CCC(CC)C(=O)N(C)c1c(C)nc2c(OCc3ccc(C#N)cc3)cccn12	1	-3	3	-7	5	-11
Cc1csc2ncnc(N3CCN(S(=O)(=O)c4cccc(C(F)(F)F)c4)CC3)c12	11	26*	-11	1	-16	47*
CC1C(=O)N(Cc2cn(CCC3OCCCO3)nn2)CCS(=O)(=O)N1Cc1ccc(-c2ccc(F)cc2)cc1 (stereo unspecified)	5	1	6	-3	-7	1
SMILES	M1 ag parental	CHO-K1 Ca antag	M1 PAM parental	M1 ag	CHRM1 PAM	CHRM1 antagonist
COc1cc(/C=N\NC(=O)C2COc3ccccc3O2)cc(OC)c1O (stereo unspecified)	21*	-4	16	1	8	-12
COc1cccc(CNC(=O)[C@@H]2CCCN2C(=O)[C@H]2CCCCN2S(=O)(=O)c2ccc(OC)c(C)c2)c1	0	1	-7	nt	nt	nt
CC(=O)Nc1sc2c(c1C(c1ccccn1)N1CCCC1)CCCC2 (stereo unspecified)	0	0	-18	4	-6	14
CN(C)CCNc1nc2sc3c(c2c(=O)n1Cc1ccccc1)CCCCC3	13	12	4	-11	-30	73*
O=C(NCc1ccccc1)c1cc(C2COCCN2S(=O)(=O)c2ccccc2)on1 (stereo unspecified)	0	-2	-3	-5	0	-8
CCOc1cc(S(=O)(=O)NC2CCCCC2)ccc1F	24*	7	10	-5	0	4
Fc1ccc(-c2[nH]ncc2CN2CCN(c3ccc(F)cc3)CC2)cc1	3	-6	12	17*	10	-8
CCN(CC(=O)Nc1ccc(OC)cc1)C(=O)Cc1ccsc1	0	-17	12	1	27*	-25
Cc1ccccc1/C=N/NC(=O)c1cccnc1	0	-6	11	3	27*	-34
CCCN1CCN(C(=O)C2CCN(S(=O)(=O)c3c(C)noc3/C=C/c3ccc(C)cc3)CC2)CC1	2	-9	11	-5	-22	34*
COc1ccc(NC(=O)C2c3ccccc3OCC(=O)N2Cc2ccco2)cc1 (stereo unspecified)	0	10	4	nt	nt	nt
COc1cccc(Nc2nc(C(N)C3CCCCC3)cs2)n1 (stereo unspecified)	4	-2	6	5	3	-5
C[C@H]1CN([C@@H](C)CO)C(=O)c2cc(C3=CCCC3)cnc2O[C@@H]1CN(C)C(=O)c1ccncc1	0	-5	2	-4	0	-3
O=C(Nc1ccc2c(c1)OCCO2)c1[nH]c(C(F)(F)F)nc1-c1ccccc1	8	-19	-4	6	-4	-28
O=c1ccn2c(n1)SC(c1ccccc1)C2 (stereo unspecified)	0	-8	12	-1	11	-16
Cc1cccnc1C(NC(=O)C1CCN(CCCOc2ccc(F)cc2)CC1)c1ccccc1 (stereo unspecified)	1	0	2	-7	-6	4
COc1ccccc1-c1ccc2c(c1)C(C)(Cc1ccc(F)c(Cl)c1)C(=O)N2 (stereo unspecified)	1	-11	19	-3	8	-16
CN(C)CCOCCOc1ccccc1-c1ccccc1	1	-14	28	-8	-12	18
CCOC(=O)N1CCC(NC(=O)c2cc(C(=O)Nc3ccc(F)cc3F)ccc2CO)CC1	4	29*	-3	-2	-9	9

Screening results (PubChem)
